Usually inhibition stands for the relative decrease from the control value, in per cent.

95 molecules from PubChem BioAssay AID624330 (Southern Research Specialized Biocontainment Screening …, 2012) can be followed below.

Out of some 340,000 compounds screened, about 2,100 (0.62%) were called active. The list is a sample of the results. Measured potencies and affinities stand elsewhere. Unmarked numbers belong to inactive results.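 The calls were made as follows: active = first-screen hits whose inhibition reached a set limit at any dose in the follow-up dose series; inconclusive = inhibition above the set first-screen limit but never retested; inactive = the rest.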

In this assay the target is Rac GTPase-activating protein 1 (Homo sapiens) (UniProt Q9H0H5). Briefly: blockers of MgcRacGAP-driven Rac1 GTP hydrolysis – biochemical, ADP Hunter fluorescence, primary and confirmatory, confirmation (AID 624330).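 Also: fluorescence reports GDP produced by GAP-driven GTP hydrolysis.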 The note with it: MgcRacGAP-stimulated Rac1 GTP hydrolysis, at 30 µM, hits give high values, GST-tagged Rac1 F28L mutant substrate.
Sequence of Rac GTPase-activating protein 1 (Homo sapiens) (Q9H0H5 whole entry, looked up): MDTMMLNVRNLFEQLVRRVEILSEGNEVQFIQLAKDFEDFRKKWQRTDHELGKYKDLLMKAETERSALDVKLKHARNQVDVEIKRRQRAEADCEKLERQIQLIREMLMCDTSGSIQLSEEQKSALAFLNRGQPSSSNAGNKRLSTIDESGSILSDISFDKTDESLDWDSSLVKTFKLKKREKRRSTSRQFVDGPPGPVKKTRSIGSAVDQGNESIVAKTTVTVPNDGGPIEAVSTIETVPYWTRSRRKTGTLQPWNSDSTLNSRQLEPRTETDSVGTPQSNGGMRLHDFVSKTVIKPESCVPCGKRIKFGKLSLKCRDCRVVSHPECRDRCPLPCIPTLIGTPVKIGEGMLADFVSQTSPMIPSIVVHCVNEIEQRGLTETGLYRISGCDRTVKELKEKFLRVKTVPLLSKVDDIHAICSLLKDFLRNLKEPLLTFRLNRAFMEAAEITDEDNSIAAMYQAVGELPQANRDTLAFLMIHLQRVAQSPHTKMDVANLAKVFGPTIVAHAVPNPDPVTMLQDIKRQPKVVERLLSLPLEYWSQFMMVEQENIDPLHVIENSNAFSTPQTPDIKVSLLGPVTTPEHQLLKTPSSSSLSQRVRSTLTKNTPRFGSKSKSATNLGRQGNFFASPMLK
Regarding `CCOC(=O)CC1C(=O)NCCN1C(=S)NC(=O)c1ccccc1OC` (stereo not given), the inhibition was 3.14%.
For `CCN(CC(=O)Nc1ccc(NC(C)=O)cc1)C(=O)c1cn(-c2ccccc2)nc1-c1cccs1`, the inhibition was 7.68%.
With `COc1ccc(C)cc1NC(=O)NC1CC(=O)N(c2ccc3c(c2)OCCO3)C1` (stereo not given) the figure was 10.3%.
In the case of `CC(/C=C/c1ccccc1)=N/O` it was 4.32%; in that of `CCOc1ccc(/C=C\C(C)=N\O)cc1`, 8.33%; in that of `COc1ccc(Cl)cc1C(=O)NCCN1CCOCC1`, 3.67%.
With `Cc1cccc(NS(=O)(=O)c2ccc(C)c(C(=O)NCC(c3ccco3)N3CCCCC3)c2)c1` (stereo not given) the figure was 4.69%; with `C/C(=N\NC(=O)c1ccccc1F)c1cccc(NC(=O)c2ccc(C)cc2)c1`, 5.2%.
With `CCOC(=O)Nc1ccc2c(c1)N(C(=O)CN(C)C)c1ccccc1S2`, the inhibition was -22.2%.
With `CC(=O)c1ccc2c(c1)N(C)c1ccccc1S2`, the inhibition is 18.2%.
Turning to `COc1ccc(/C(C)=N/Nc2ccc(C(=O)O)cc2)cc1OC`, the inhibition was -0.19%.
As for `C/C(=N\NC(=O)c1ccccc1F)c1cccc(NC(=O)c2ccccc2)c1`, the inhibition was 4.16%.
In the case of `COC(=O)c1ccc2c(c1)NC(=O)c1ccccc1S2` it was 8.59%; in that of `C=CC(=O)N1c2ccccc2Sc2ccc(NC(=O)OCC)cc21`, 6.2%; in that of `C/C(=N\Nc1ccc(C(=O)O)cc1)c1ccc(Br)cc1`, 14%.
`Cc1ccc(CN2[C@@H](Cc3ccccc3)C(=O)CS2(=O)=O)cc1`: the inhibition is 3.43%.
For the molecule `O=C(NNC(=O)c1n[nH]c2ccccc12)c1ccccc1`, the inhibition was 4.79%.
In the case of `CN1CCN(c2cc(C(F)(F)F)nc(-c3ccccn3)n2)CC1` it was 1.81%; in that of `C=CCn1c(SCc2ccc(C(=O)OC)cc2)nnc1-c1sc(N)nc1C`, 3.61%; in that of `COc1ccccc1CCNC(=O)NC1CCCCC1`, 3.38%.
As to `Cc1ccccc1N(CC(=O)NCCc1ccccc1)C(=O)c1ccc(N2CCCC2)nc1`, the inhibition was -2.74%.
With `COc1cccc(OC)c1C(=O)NC(=S)NCc1cccnc1` the figure was 6.24%.
Take `CCC1CCCCN1C(=O)COc1ccc2c(c1)OCO2` (stereo not given): the inhibition is 2.24%.
In the case of `Cc1ccc(C(=O)c2c3ccc([N+](=O)[O-])cc3[n+]([O-])n2CCCN)cc1` it was 8.83%.
As to `C/C(=N\NC(=O)c1ccc(O)cc1)c1cccc(NC(=O)c2ccc(Cl)cc2)c1`, the inhibition is 8.52%.
`CC(=O)Nc1cccc(/C(C)=N/NC(=O)c2ccc(O)cc2)c1`: the inhibition was 0.87%.
In the case of `Cc1cccc(C(=O)Nc2cccc(C(=O)N3CCOCC3)c2)c1` it was -5.11%.
With `COCCNC(=S)Nc1cc(OC)c(NC(=O)c2ccco2)cc1OC` the figure was 3.43%; with `COCCNC(=S)Nc1cc2oc3ccccc3c2cc1OC`, 17.8%.
In the case of `CC(=O)N1CCc2c(sc(NC(=O)Cc3ccc(C)cc3C)c2C#N)C1` it was -2.35%.
For `COc1ccc(/C=N/NC(=O)c2nc(-c3ccccc3)cc(-c3ccccc3)n2)cc1O`, the inhibition is 24.5%.
With `Cc1nn(-c2ccccc2)c(C)c1-c1cc(C(=O)N/N=C/c2ccc(O)cc2)[nH]n1` the figure was 19.3%; with `COc1ccc(/C=N/NC(=O)c2nc(-c3ccccc3)n(-c3ccccc3)n2)cc1`, -5.29%.
As to `Cc1cccc(-n2cnc(C(=O)N/N=C\c3ccc(Br)cc3)c2)n1`, the inhibition was 12.1%.
With `COc1ccc(/C=N/NC(=O)c2nc(-c3ccccc3)n(-c3ccccc3)n2)cc1OC` the figure was 6.46%.
In the case of `Cc1cccc(-n2cnc(C(=O)N/N=C/c3ccccc3)c2)n1` it was 6.69%; in that of `Cc1cc(C(=O)N/N=C/c2c(C)nn(-c3ccccc3)c2C)n[nH]1`, -3.78%.
With `COc1ccc(/C=N/NC(=O)c2nc(-c3ccccc3)cc(-c3ccccc3)n2)cc1OC`, the inhibition was 11.2%.
For `O=C1CCC2(CC1)NC(=O)N(c1ccccc1)N2`, the inhibition was -10.2%.
In the case of `O=C1CNC(=S)N1CCOc1ccccc1` it was -1.2%.
In the case of `COc1ccc(S(=O)(=O)Nc2cc(C(=O)NCCC(C)C)ccc2N2CCOCC2)cc1` it was -3.38%; in that of `CCOc1ccc(-c2cc(C(=O)N3CCCC3)c3ccccc3n2)cc1`, 1.87%.
In the case of `CCOC(=O)COc1ccccc1-c1ccno1`, the inhibition is 5.09%.
With `COc1ccc(S(=O)(=O)Cc2ccc(C(=O)NCC(OC)OC)o2)cc1` the figure was 5.28%; with `CCC1C(=O)NCCN1C(=O)c1cc(COc2cc(C)ccc2C)on1` (stereo not given), 13.8%; with `O=C(NCc1cccnc1)c1ccccn1`, 3.14%.
With `O=C(Nc1cnccn1)Nc1ccc(Cl)cc1Cl` the figure was -2.37%; with `O=C(CCc1c[nH]c2ccccc12)NCCc1ccccc1`, 7.24%.
In the case of `O=C(CCc1c[nH]c2ccccc12)NCCc1ccc(Cl)cc1` it was 6.06%; in that of `Cc1ccc(NC(=O)C(OC(=O)c2cnc(C)cn2)c2ccccc2)c([N+](=O)[O-])c1` (stereo not given), 4.33%; in that of `O=C(COc1ccc2cc(Br)ccc2c1)N1CCCC1`, 8.08%.
Take `CCCOC(=O)c1ccc(Oc2c(-c3ccc(O)cc3O)n[nH]c2C)cc1`: the inhibition was 19.3%.
With `COc1ccc(-c2[nH]ncc2-c2csc(C)n2)c(O)c1` the figure was 13.3%; with `Cc1[nH]nc(-c2ccc(O)c(C)c2O)c1Oc1ccccc1`, 18.4%.
Turning to `CCOc1ccc(-c2n[nH]c(C)c2Oc2ccc(OC)cc2)c(O)c1`, the inhibition is 11%.
As for `O=S(=O)(N/N=C\c1ccccc1O)c1ccc(Cl)cc1`, the inhibition was 6.73%.
In the case of `O=C1CC(C(=O)Nc2ccc(Cl)cc2)S/C(=N\N=C\c2ccco2)N1` (stereo not given) it was 10.6%; in that of `c1ccc(CCNc2ccnc3cc4ccccc4cc23)cc1`, 13.8%; in that of `COc1ccc(Nc2ccnc3ccccc23)cc1`, 3.59%.
In the case of `COCCN1C(=O)N(c2ccccc2)C(=O)C1CC(=O)Nc1cc(OC)cc(OC)c1` (stereo not given), the inhibition was -13.2%.
With `COC(=O)C(Cc1cncn1COCc1ccccc1)NC(=O)OC(C)(C)C` (stereo not given) the figure was 4.31%; with `c1ccc(CN2CCN(c3ncnc4c3[nH]c3ccccc34)CC2)cc1`, 20.2%.
On to `Cc1ccc2[nH]c3c(N4CCN(Cc5ccccc5)CC4)ncnc3c2c1`, for which the inhibition was 22.2%.
With `O=C(CCCc1ccccc1)Nc1ccnn1C1CCN(Cc2ccccc2F)CC1` the figure was 7.8%; with `Cc1occc1C(=O)NNC(=O)C1CCCC1`, 0.63%; with `COc1cc(OC)cc(C(=O)N2CCN(Cc3cccc(F)c3)CC2)c1`, 27.4%.
With `COc1ccc(CN2CCN(C)CC2)cc1OCc1ccccc1`, the inhibition is 8.63%.
With `CNC(=O)NC(=O)C(C)N1CCN(C/C=C/c2ccccc2)CC1` (stereo not given) the figure was -5.37%.
With `COc1ccc(CN2CCN(C(=O)c3cccc4ccccc34)CC2)cc1OC` the figure was 30.3%.
With `COc1cccc(CN2CCSCC2)c1` the figure was 16.8%; with `COc1ccc(N2CCN(C(C)C(=O)N(C)Cc3ccccc3)CC2)cc1` (stereo not given), 11%; with `COc1ccc(CN2CCC(Cc3ccccc3)CC2)cc1OC`, 29.4%.
As for `COc1ccc(CN2CCOCC2)cc1OC`, the inhibition was 11.6%.
In the case of `O=C(CN(c1ccccn1)S(=O)(=O)c1ccccc1)N/N=C/c1cccc([N+](=O)[O-])c1` it was 6.03%.
In the case of `CC(NC(=O)C1CCN(c2nnc(N3CCCC3=O)s2)CC1)c1ccccc1` (stereo not given) it was 1.18%; in that of `Cc1nn(-c2cc(C(F)(F)F)ccc2Cl)c2nc(C(F)(F)F)[nH]c(=O)c12`, 6.22%; in that of `CCN1C(=O)CC(N2CCN(c3cccc(OC)c3)CC2)C1=O` (stereo not given), 7.87%.
In the case of `COc1cc(CN2CCN(Cc3ccc([N+](=O)[O-])cc3)CC2)c([N+](=O)[O-])cc1OC` it was 28.4%.
On to `CC(C(=O)N(C)Cc1cccc(F)c1)N1CCN(S(=O)(=O)c2ccc3c(c2)OCCCO3)CC1` (stereo not given), for which the inhibition was 4.74%.
With `COc1ccc(CN2CCN(c3ncccn3)CC2)c(OC)c1` the figure was 9.88%; with `COc1ccc(CN2CCN(C(C)C(=O)N3CCc4ccccc43)CC2)cc1OC` (stereo not given), 7.8%.
In the case of `COc1ccc(CN2CCN(S(=O)(=O)c3ccc(F)cc3)CC2)cc1OC` it was 19.8%; in that of `COc1cc(CN2CCN(Cc3ccc(C)cc3)CC2)c([N+](=O)[O-])cc1OC`, 31.1%; in that of `COc1ccc(CN2CCN(c3ccccc3OC)CC2)c(OC)c1`, 25.9%.
With `COc1cc(OC)c(OC)cc1CN1CCN(Cc2cccc(F)c2)CC1` the figure was 9.82%.
Take `CC(NCC(c1ccco1)N1CCCCC1)C(=O)NC1CCCC1` (stereo not given): the inhibition is 6.01%.
With `Cc1[nH]ccc(=O)c1OCc1ccc(Cl)cc1` the figure was 8.17%; with `CCCSc1nnc2c(n1)OC(c1cccn1C)N(C(C)=O)c1ccccc1-2` (stereo not given), 7.61%.
Take `Cc1cccc(NC(=O)Nc2cnccn2)c1C`: the inhibition is 7.34%.
With `COc1cc(C(=O)NC2CCCC2)c(Br)c(OC)c1OC` the figure was 11.2%; with `Cc1ccc(C(CNS(=O)(=O)c2ccc(F)cc2)N2CCN(C)CC2)cc1` (stereo not given), 3.73%; with `C#CCOCCOCCOCCNc1nc(N2CCN(C(=O)[C@H]([C@@H](C)O)n3cc(CCCCN)nn3)CC2)nc(N2CCN(C(=O)[C@H](C)n3cc(CCCN=C(N)N)nn3)CC2)n1`, 6.19%.
As for `CCOc1ncccc1C(=O)OCC(=O)c1ccc(OC)c(OC)c1`, the inhibition is 2%.
With `COc1cccc(CN2CCC(N(CCc3ccccc3)Cc3ccccc3)CC2)c1OC` the figure was 22.3%; with `CCCN1CCC(N(CCc2ccccc2)Cc2ccccc2)CC1`, -10%.
